Article PMC12136788
Residue numbers refer to the chain shown, from its start. In all, about 24,000 sequences were measured (“enrichment r”: median about 0.99, highest 2% from about 3.7 on). Shown is part of a subset that was picked to be rich in the highest values.

T1: UNK ZnF1-3 (human, UniProt Q9C0B0 31-174)
T1 sequence: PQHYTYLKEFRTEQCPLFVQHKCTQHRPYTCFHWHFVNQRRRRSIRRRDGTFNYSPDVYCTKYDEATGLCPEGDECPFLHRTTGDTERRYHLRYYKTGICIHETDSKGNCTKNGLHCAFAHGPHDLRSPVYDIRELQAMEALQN

B1: chr9:14812383:14812384:-_ENSMUSG00000031934_ENSMUST00000164273|mus_mus|mus_mus_mus_hu_True|28_28 (ssRNA)
RNA: GGGAGUUCUACAGUCCGACGAUCAUAGCCCAGGUAGAUACACGCUAACAGUAUAAUGAUGAGUGUCAGCAGGCGGCAGCUAAUGUACUUGAUGAUUAAAUUAUUAGAGUUCUUUUUUGUCUUCAAGUACUGCUCCACAAUUGGCAACAGAGGAUUGAGCAUCA
B2: chr13:51246309:51246310:+_ENSMUSG00000021395_ENSMUST00000095797|mus_hu|FALSE|FALSE (ssRNA)
RNA: GGGAGUUCUACAGUCCGACGAUCCCCACAGUGAAGCACGAGGGACAGAGCGACUGCAGCUGUGGACAGAAAACUGAGGUACUGUGUUUACAUGGUGAGUGGUCGUUACCAUCCAACAGCACAAGGCACAAAAAAUGGGCAUCACAACAGAGGAUUGAGCAUCA
B3: chr5:144471560:144471561:-_ENSMUSG00000051306_ENSMUST00000053287|mus_hu|FALSE|FALSE (ssRNA)
RNA: GGGAGUUCUACAGUCCGACGAUCGAGACUCCAGUAUCAGUGAAGACAAGAGACGCUGUAUCAAAAAGUGUUGUGUAAUAGAAACAUACUGUCGGCUUUACAAAUCAUGUCUGGGUUAUACAUUCAUAAUGUAAAUACUCAUCACAACAGAGGAUUGAGCAUCA
B4: chr11:54532911:54532912:-_ENSMUSG00000052298_ENSMUST00000064104|mus_hu|FALSE|FALSE (ssRNA)
RNA: GGGAGUUCUACAGUCCGACGAUCGGGUCGGCAGUGAAAAGAAAAAUGUUUAAAAUAGAAAAAAAAAACUGCAAAAUGGUGUUAGCAUUCACAAAAAAGAUCAUGCGAAGAUCAGAUCCAUACUGAUUAAACAUUGAAAAUUCACAACAGAGGAUUGAGCAUCA
B5: chr7:140404665:140404666:+_ENSG00000090266_ENST00000247866|hu_hu|hu_hu_hu_mus_False|18_38 (ssRNA)
RNA: GGGAGUUCUACAGUCCGACGAUCUGCUCCUACUCGUCCAGAGAGUUUACAGUGUCAGUCCUCGUCAUCAGGAGGGAUUCCCAGUUCUUCAUCUGUCCACUGGGAAGGAUCUGGAUACGGAAAGUGACCCAGCACAGCAUCCGACAACAGAGGAUUGAGCAUCA
B6: chr6:89793807:89793808:+_ENSG00000146278_ENST00000336032|hu_mus|FALSE|FALSE (ssRNA)
RNA: GGGAGUUCUACAGUCCGACGAUCACUUCCCAUCCAGUGACUCGGAGGCUUUGGGAGGACACUAGGGGAAGGUGGGUCACUGAACUUUGCUCCGGCGUAAUUUUCCUUUUGGCUCACUUCUGUUAGAAAUGCUGAUUUCUUCAACAACAGAGGAUUGAGCAUCA
B7: chr9:104153060:104153061:-_ENSG00000136897_ENST00000374865|hu_mus|FALSE|FALSE (ssRNA)
RNA: GGGAGUUCUACAGUCCGACGAUCAUGAGAUUCCAAGCGACUCUGGAGAUCACUGGGCGGUGUGUAUGCUCGGCUUCGUAAGGGUGGACACACCAAAACAGGUUCUUUUUUCACUUCUUCCACUGUCUCUGCCACAACUGGCUCCAACAGAGGAUUGAGCAUCA
B8: chr19:37005844:37005845:-_ENSG00000254004_ENST00000523638|hu_mus|FALSE|FALSE (ssRNA)
RNA: GGGAGUUCUACAGUCCGACGAUCGGGAGUUUUCUUAGAUUCACUGGGUCUCUCUUCGGUAUGUUGUUUCUGAUGAGAAAGGAAGUUUCCUCUCUGGCUGAAGGCCUUCCCACAUUCCCCACACUUGUAGGACUCCCUCCUUGGCAACAGAGGAUUGAGCAUCA
B9: 118238769_118243032_844_CDS_ENSMUSG00000005102_ENSMUST00000005233|mouse|control|control (ssRNA)
RNA: GGGAGUUCUACAGUCCGACGAUCAGAGAAAUGGAGGAUGUCACACGAGCCAGGAGAGGGUUCACCACUACACACAGAAUACUGACGUUCUCGCCUGGACCUUCCUGAGGAGUAUGUCCGGGCUUUACCAUUUCCUACAAAGUCCAACAGAGGAUUGAGCAUCA
B10: chr16:94690093:94690094:+_ENSMUSG00000040785_ENSMUST00000117648|mus_hu|mus_mus_mus_hu_True|18_68 (ssRNA)
RNA: GGGAGUUCUACAGUCCGACGAUCGGGCUGGGAUGACGGACACACAGCCUCGAUUCCAGGGGGAAAAAAAAAUAGCCGAUACUAAUUAAAAAGUGUUAAUGAUUUUUGAAAAUCAGAUGUAGAUUAAAAAAGAUGAAAAGCAAACAACAGAGGAUUGAGCAUCA
B11: chr1:150192712:150192713:-_ENSG00000143401_ENST00000314136|hu_hu|motif|central (ssRNA)
RNA: GGGAGUUCUACAGUCCGACGAUCGCACCAUACUACACCUGUGUAAAAGUGAUCAUGUUUUAAUUAUGGGCUAAAAAUGACGGAUACAGUAAGCUUGAAUUUAAAAAAUUAAGUCUAAAUAAAUUGCUAGGGAAUUCCACAAUGCAACAGAGGAUUGAGCAUCA
B12: chr12:72179577:72179578:+_ENSG00000080371_ENST00000261263|hu_mus|motif|central (ssRNA)
RNA: GGGAGUUCUACAGUCCGACGAUCGUUUAGCACUUAAGGUCUCUGCAGUGUUAUAAACGUAAUUGAAAAUACUGUUAAUUCGGUAACUCCAUUGGUAAAAUGAUGUGACUUGGAAUAUGGCAGUCUUCAUGUUGAGGGCAAUGACAACAGAGGAUUGAGCAUCA
B13: chr4:25749455:25749456:-_ENSG00000091490_ENST00000264868|hu_hu|hu_hu_hu_mus_False|8_68 (ssRNA)
RNA: GGGAGUUCUACAGUCCGACGAUCGCACUAUGACCUCUAGAAAAAUCCACAGGGGGAAAAAAUGUAAACCAAUUUACAAUGUUAUCGCCUUCCCUGUGUGUGGAGUGUUUGUCUCAAGGCUCCUUCUUGCCUUAUAAUUUGGGACAACAGAGGAUUGAGCAUCA
B14: chr1:150192712:150192713:-_ENSG00000143401_ENST00000314136|hu_hu|FALSE|FALSE (ssRNA)
RNA: B11 RNA with G81U, G82A

molecular target: T1, UNK ZnF1-3; assay: nsRBNS (natural sequence RNA bind-n-seq); RBNS binding buffer (assumed for nsRBNS): 25 mM Tris pH 7.5, 150 mM KCl, 3 mM MgCl2, 0.01% Triton X-100, 500 ug/ml BSA, 20 U/ml SUPERase-In, 4 C; UNK is unkempt and MSI1 is Musashi-1; names of the RNAs are library labels; protein concentration not given here; high values mean tight binding

| Binder | binding signal [enrichment R] |
| --- | --- |
| B1 | 1.74 |
| B2 | 1.39 |
| B3 | 1.01 |
| B4 | 4.5 |
| B5 | 1.45 |
| B6 | 0.744 |
| B7 | 0.821 |
| B8 | 0.845 |
| B9 | 1.63 |
| B10 | 3.66 |
| B11 | 5.11 |
| B12 | 0.946 |
| B13 | 0.719 |
| B14 | 5.25 |
